Bioassay records as filed in PubChem.
In the library only some 0.38% were active in any assay of this set; here they are far more common.
Cdc42 wt GTP – modulators (inhibitors or activators) of GTP binding to human Cdc42 wildtype; GST-Cdc42 beads, Bodipy-GTP binding, flow cytometry; actives lie on both sides; hit rate 0.2% among 190,000; percent activity (GTP binding), % at 10 µM;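 active = percent activity GTP binding at least 20 points away from the 100% baseline, either down as inhibitor or up as activator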;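 note: median bead fluorescence of bound Bodipy-FL-GTP at 100 nM; below 100% means less GTP binding so inhibitor and above means activator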
Target sequence (P60953 whole entry, looked up): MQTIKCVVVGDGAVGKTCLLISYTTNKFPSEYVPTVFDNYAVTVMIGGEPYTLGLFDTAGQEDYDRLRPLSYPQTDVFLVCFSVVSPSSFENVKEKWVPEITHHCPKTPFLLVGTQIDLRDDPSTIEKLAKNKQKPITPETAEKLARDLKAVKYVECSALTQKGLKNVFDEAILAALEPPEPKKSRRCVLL
Rac1 wt modul – alters GTP binding to wildtype human Rac1. P63000. GST-Rac1 beads, fluorescent GTP binding, flow cytometry; actives lie on both sides; 0 = cold GTP competed, 100 = untreated. GTP binding activity (% of control), % at 10 µM. hit rate 0.27% among 190,000;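 active = GTP binding activity at least 20 points away from the 100% control level, either lower or higher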
HRas wt GTP – changes GTP binding to wildtype human HRas; P01112; GST-Ras wt beads, Bodipy-FL-GTP binding, flow cytometry; actives lie on both sides; GTP binding activity, % at 10 µM; hit rate 0.14% among 190,000; AID 759;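 active = GTP binding activity at least 20% away from the 100% baseline, either lowered as inhibitor or raised as activator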
Target sequence (P01112 whole entry, looked up): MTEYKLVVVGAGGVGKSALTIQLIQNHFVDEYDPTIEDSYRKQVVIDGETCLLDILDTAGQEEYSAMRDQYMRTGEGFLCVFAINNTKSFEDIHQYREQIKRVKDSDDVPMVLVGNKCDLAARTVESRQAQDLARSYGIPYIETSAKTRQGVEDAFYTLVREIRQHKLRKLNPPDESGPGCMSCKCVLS
Rac1 mut GTP – alters GTP binding to activated mutant human Rac1; P63000; GST-Rac1 activated beads, fluorescent GTP binding, flow cytometry; actives lie on both sides; 100% means binding = to untreated wells; percent activity (GTP binding), % at 10 µM; hit rate 0.11% among 190,000; AID 764;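 active = GTP binding at least 20 percentage points away from the 100% baseline, in either direction, so actives lie on both sides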
Rab2A wt mod – changes GTP binding to wildtype dog Rab2A, up or down | GST-Rab2 wt beads, Bodipy-GTP binding, flow cytometry | GTP binding activity, % at 10 µM | hit rate 0.19% among 190,000;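 active = GTP binding activity at least 20 points away from 100%, either lowered or raised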
Rab7 wt modul – dog Rab7 wildtype GTP binding, inhibitors and activators; GST-Rab7 beads, fluorescent GTP binding, flow cytometry; actives lie on both sides; untreated = 100%, excess cold GTP = 0%; GTP binding activity (percent of control), % at 10 µM; hit rate 0.055% among 190,000; AID 758;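 active = fluorescent GTP binding to Rab7 beads changed by at least 20 points from the 100% baseline, either direction, mostly lower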;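 note: median green fluorescence of bound Bodipy-FL-GTP per Rab7 bead population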
A number is an active result; n = inactive; [ ] = remark or other dose.

SMILES	Cdc42 wt GTP	Rac1 wt modul	HRas wt GTP	Rac1 mut GTP	Rab2A wt mod	Rab7 wt modul
CC(NC(=S)Nc1ccc([N+](=O)[O-])cc1)c1ccncc1 (centres undefined)	n	n	n	n	n	n
CCN(CC)S(=O)(=O)c1ccc(N2CCOCC2)c(NC(=O)c2ccc(C#N)cc2)c1	n	n	n	n	n	n
O=C(O)C1CSC(CCc2ccccc2)N1 (centres undefined)	n	123.0[activator]	n	n	n	n
COC(=O)c1ccc(CN2C(=O)NC3(CCC(C)CC3)C2=O)cc1 (centres undefined)	n	n	n	n	n	n
Cc1oc2c(O)c(O)ccc2c(=O)c1-c1cnn(-c2ccccc2)c1	n	n	n	n	n	n
COc1cc(/C=N/Nc2nnc3c(n2)[nH]c2ccccc23)ccc1O	n	n	n	n	79	n
Cc1cccc(C)c1NC(=S)NC(C)CCc1ccccc1 (centres undefined)	n	n	n	n	n	n
COc1cc2c(cc1OC)-c1cc(N3CCCCCC3)nc(=O)n1CC2	n	n	n	n	n	n
COc1ccc(/C=N/n2c(N)c(S(=O)(=O)c3cccs3)c3nc4ccccc4nc32)cc1OC	61	57	56	74	49	75
Cc1c(CCC(=O)O)c(=O)oc2cc(O)ccc12	n	n	n	n	n	n
O=C(Nn1c(O)c(C=C2N=c3ccccc3=N2)sc1=S)c1ccc(Cl)cc1	n	n	n	n	n	n
COc1ccc(-c2cc(-c3ccccc3)c(C#N)c(=S)[nH]2)cc1	79	n	n	n	n	n
Cc1nc2nc(SCC(=O)O)nn2c(C)c1Cc1ccccc1Cl	n	n	n	n	78	n
N#Cc1c(C(F)(F)F)cc(-c2ccc(Cl)cc2)[nH]c1=O	76.0	78.0	n	78.0	n	78.0
COc1cc(/C=N/Nc2nncn2/N=C/c2ccc(O)c(OC)c2)ccc1O	77	75	76	n	79	n
Cc1ccc(C(=O)c2ccccc2C(=O)O)c(O)c1	n	n	n	n	n	n
Cc1cc(NS(=O)(=O)c2ccc(Nc3nc(-c4sc(N)nc4C)cs3)cc2)no1	n	n	78	n	75	n
O=C(Nc1ccc(S(=O)(=O)N2CCCC2)cc1)c1cccs1	n	n	n	n	n	n
CC(=O)Nc1ccc(NC(=O)CCn2nnc3ccccc32)cc1	n	n	32	n	35	39
Cc1cc(NS(=O)(=O)c2ccc(Nc3nc(-c4ccc(C)c(C)c4)cs3)cc2)no1	n	n	n	n	n	n
COc1ccc(C(=O)CSc2ccc3nnc(-c4cccnc4)n3n2)cc1	n	n	n	n	n	n
Cc1cc(-c2n[nH]c(=S)n2/N=C/c2cc([N+](=O)[O-])ccc2Cl)n[nH]1	n	71	77	n	74	n
Cn1cc(CC(=O)NCCN2CCOCC2)c2ccccc21	n	n	n	n	n	n
CCC(Br)C(=O)Nc1ccc(OC)cc1 (centres undefined)	n	n	n	n	n	n
COc1ccc(-c2csc(C3=C(O)CN(C(C)C)C3=N)n2)cc1OC	73	73	76	n	76	n
SMILES	Cdc42 wt GTP	Rac1 wt modul	HRas wt GTP	Rac1 mut GTP	Rab2A wt mod	Rab7 wt modul
CNC(=O)COC(=O)c1cc(NC(=O)c2ccco2)c(OC)c(OC)c1	78.0	n	n	n	n	n
OC(CNCCC1C=Nc2ccccc21)Cn1c2ccc(Cl)cc2c2cc(Cl)ccc21 (centres undefined)	n	144[activator]	n	n	n	n
Cc1ccnn1CCC(=O)N1CCCC(CCC(=O)N2CCN(c3ccccn3)CC2)C1 (centres undefined)	n	n	n	n	n	n
COc1ccccc1N(CC(=O)NC1CCCC1)C(=O)c1oc(C(C)(C)C)cc1C	n	n	n	n	n	n
Cc1cc2ncn(CCC(=O)NC3CCCC3)c2cc1C	n	n	n	n	n	n
CC1CCc2c(sc(NC(=O)COC(=O)c3ccc(O)cc3)c2C#N)C1 (centres undefined)	n	n	n	n	n	n
COc1cccc(Nc2ccccc2C(=O)O)c1	130[activator]	138[activator]	120[activator]	126[activator]	125[activator]	127[activator]
O=S(=O)(c1ccc(S(=O)(=O)N2CCOCC2)cc1)N1CCCC1	n	n	n	n	n	n
O=C1COc2ccc(C(=O)COC(=O)CNC(=O)c3ccco3)cc2N1	n	n	n	n	n	n
C=CCN1C(=NC(=O)CCCC(=O)O)SC2CS(=O)(=O)CC21 (centres undefined)	n	n	n	n	n	76
COc1cc(/C=C2\SC(=Nc3ccc(O)cc3)NC2=O)cc(OC)c1O	79.0	72.0	n	n	n	n
O=C(CCc1ccc(S(=O)(=O)NCCc2ccccc2)cc1)Nc1ccc2c(c1)OCO2	35	33	39	35	34	24
COc1cc(/C=N/Nc2ccccc2C(F)(F)F)ccc1O	n	n	n	n	n	n
CS(=O)(=O)c1ccc(C(=O)OCC(=O)NC(=O)C2CCCCC2)cc1[N+](=O)[O-]	68	n	n	71	n	n
O=C(Nc1nc(-c2ccc(S(=O)(=O)N3CCCC3)cc2)cs1)c1cccs1	71	n	71	n	70	n
Cc1nc2nc(SCC(=O)NCc3ccco3)nn2c(C)c1Cc1c(F)cccc1Cl	n	n	n	n	n	n
Cc1cc(C)c(C)c(C(=O)c2ccccc2C(=O)O)c1C	132[activator]	150[activator]	120[activator]	129[activator]	123[activator]	n
O=C(COC(=O)/C=C/c1cccs1)Nc1ccc2ccccc2c1	73	74	n	76	76	n
FC(F)(F)c1cccc(NC(=S)NNC(=S)NCc2ccccc2)c1	n	n	n	80.0	n	n
COc1ccc(N/C=C/c2nc(SC)nnc2C)cc1	67	64	69	n	66	n
CCCC(=O)Nc1nc(C)c(-c2csc(Nc3cc(OC)ccc3OC)n2)s1	n	n	n	n	n	n
N#Cc1c(Nc2ccccc2)c(/C=N/N=C/c2ccccc2)c[nH]c1=O	n	75	76	n	n	n
O=S(=O)(Nc1cccc(-c2cn3cccnc3n2)c1)c1ccccc1	n	70	75	n	74	n
CC(=O)c1cccc(NC(=O)/C(=C\c2cccnc2)NC(=O)c2ccco2)c1	n	n	n	n	n	n
O=C(O)CSc1ccc2nnc(-c3cccnc3)n2n1	n	78	n	n	n	n
COc1ccc(S(=O)(=O)N2CCCCC2)cc1NC(=O)c1ccc([N+](=O)[O-])o1	n	74	n	n	n	n
O=C(Nc1ncn[nH]1)c1ccc(S(=O)(=O)N2CCOCC2)cc1	n	n	n	n	n	n
O=c1[nH]c2sc3c(c2c2nncn12)CCCC3	79	76	78	n	77	n
